# From PubChem
# TDP1 cell noCPT: qHTS for Inhibitors of human tyrosyl-DNA phosphodiesterase 1 (TDP1): qHTS in cells in absence of CPT; DT40 Tdp1-/- hTDP1 cells, no CPT, ATP luminescence, 48 h; Potency, µM (highest dose often 46.2 µM), without a hit: at the top dose activity change, negative = growth inhibition, hits mostly inhibitors; 15% of 420,000 active; AID 686978, 2013; also: nearly all actives have a fitted effect of over 55% in size
#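 Seeded 400 DT40-hTDP1 cells/well (vehicle DMSO, no 20 nM CPT); pinned compounds; ≥48 hr at 37 °C; CellTiter-Glo luminescence as viability measure.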
# KB-V1 MDR tox: KB-V1 MDR subline cytotoxicity; KB-V1 MDR cells viability, CellTiter-Glo, 72 h; Potency, µM (doses to about 46.1 µM), usual class: cytotoxic; 3.4% of 400,000 active; also: nearly all actives have a fitted effect of over 60% in size
#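 qHTS viability screen in drug-selected KB-V1 MDR cells: 72 h compound treatment at 37 degrees C, ATP luminescence end point.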
# HT1080NT lethal: kills 2HG-producing HT-1080-NT fibrosarcoma cells; HT-1080-NT fibrosarcoma viability, CellTiter-Glo ATP luminescence, 48 h; Potency, µM (highest dose often 46.1 µM), inactives show at the highest dose activity, negative = less viability, hits mostly cytotoxic; 1.6% of 360,000 active; AID 686970;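 also: NT is the 2HG producing partner of a matched IDH1 knockdown line; 0% = DMSO-treated cells and -100% = media-only wells without cells; nearly all actives have a fitted effect of over 55% in size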
#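 Viability by CellTiter-Glo luminescence after 48 h compound exposure at 37C of HT-1080-NT cells (750/well, RPMI, 5% FBS). % activity scaled between DMSO wells and medium-only wells, then curve-fitted and categorized by curve class.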
# HT1080 IDH1KD tx: HT-1080 IDH1 knockdown cell toxicity (counter line); HT-1080 IDH1 knockdown viability, ATP luminescence, 48 h; Potency, µM (highest dose often 46.1 µM), without a hit: at the top dose activity, negative = toxicity, most hits filed as cytotoxic; 2% of 360,000 active;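 also: 0% = DMSO wells and -100% = cell-free medium wells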
#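 Assay cells: HT-1080 with IDH1 knockdown, 750 per well, RPMI/5% FBS. Exposure: 48 h at 37 °C following 2 h pre-incubation. Read: CellTiter-Glo luminescence; fitted concentration-response, curve class assigned.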
# KB-3-1 tox: kills parental KB-3-1 adenocarcinoma cells. KB-3-1 viability, CellTiter-Glo ATP luminescence, 72 h. Potency, µM (titrated, usually from 46.1 µM), most hits filed as cytotoxic. 1.4% of 400,000 active. AID 1347075; also: nearly all actives have a fitted effect of over 60% in size
#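 Viability of parental KB-3-1 cells, measured by CellTiter-Glo luminescence, followed a 72 h incubation at 37 °C with pinned compounds in phenol-red-free DMEM containing 10% FBS.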
# TDP1 cell CPT: DT40-hTDP1 cell growth loss with CPT; chicken DT40 Tdp1-/-;hTDP1 cells + 20 nM CPT, ATP luminescence, 48 h; Potency, µM (titrated, usually from 46.2 µM), for the others: at the highest dose activity change, negative = growth inhibition, usual class: inhibitors; 12% of 420,000 active; AID 686979; also: nearly all actives have a fitted effect of over 55% in size
#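 Chicken DT40 Tdp1-/- cells stably complemented with human TDP1 were seeded at 400 cells/well in medium containing 20 nM camptothecin, exposed to pin-transferred compounds, and grown at 37 °C for at least 48 hr. Viability was read as ATP luminescence.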
# * hit, by the source's call; i = inactive; ? = inconclusive; · = no result shown; ! = not active in a repeat; [ ] = another dose, or the depositor's remark. Most compounds without a hit are left out; they make up all but 19% or so of the library. Calls follow the shape of the dose curve; as a rule, active = well fitted curve in the direction sought with a large enough effect; inconclusive = small, poorly fitted or top-dose-only effect, or another doubt; inactive = no such curve, though single readings can be large; an effect the other way counts as inactive or inconclusive. Unless noted, % is scaled to controls: 0 for no effect and ±100 for the full control effect; potency is read from the fitted curve at half-maximal effect.
SMILES,TDP1 cell noCPT,KB-V1 MDR tox,HT1080NT lethal,HT1080 IDH1KD tx,KB-3-1 tox,TDP1 cell CPT
COc1cc(CNc2ccc3[nH]c(=O)[nH]c3c2)ccc1OCc1ccccc1F,16.4µM*,i,-19.8%,-13.5%,i,20.6µM*
Cc1ccc(NC(=O)Nc2nnc(CSCCOc3ccc(Cl)cc3)s2)cc1,?,?,2.1%,1.5%,?,-24.7%
C[C@H](CO)N1C[C@H](C)[C@@H](CN(C)C(=O)Nc2ccccc2F)Oc2cc(Br)ccc2S1(=O)=O,-11.0%,i,8.3%,5.3%,i,-2.7%
Cc1cccc(NC(c2nnc(-c3ccccc3)o2)c2ccc(F)cc2Cl)c1C (centres undefined),2.4%,i,·,·,i,2.5%
COc1ccc(-c2cc(C(=O)N3CCN(c4ccccc4OC)CC3)no2)cc1OC,20.6µM*,i,0.0%,15.8%,i,-14.6%
CCOC(=O)[C@@H]1[C@H]2COc3ccc(Br)cc3[C@@H]2N2C(=O)N(c3ccccc3)C(=O)[C@@]12C,-16.9%,i,-3.4%,0.2%,i,?
CCOc1cc(CNc2ccc3cn[nH]c3c2)ccc1OC,20.6µM*,?,-12.5%,?,i,?
CN(C(=O)c1ccc(-c2nn(C)c(=O)c3ccccc23)cc1)C1CCCCC1,16.4µM*,4.11µM*,-20.9%,1.0%,18.4µM*,13µM*
CCC(C)N1C(=O)/C(=C/c2c(NCCCOC(C)C)nc3c(C)cccn3c2=O)SC1=S (centres undefined),9.2µM*,6.51µM*,14.1%,12.6%,i,?
O=C(Nc1ncccn1)c1cc([N+](=O)[O-])cc([N+](=O)[O-])c1,-17.5%,i,12.1%,20.7%,i,-2.6%
O=C(CN1CCN(S(=O)(=O)c2ccc(F)cc2)CC1)Nc1ccc(Cl)c(C(F)(F)F)c1,9.2µM*,16.4µM*,?,-13.3%[9.24 µM],?,18.4µM*
Cc1ccc(CNC(=O)CCCn2nc(C)n3ccnc3c2=O)cc1,-7.9%,i,-3.8%,-0.6%,i,2.6%
CCN1CCN(c2cc(C)c3cc(NC(=O)c4ccc(OC)c(OC)c4)ccc3n2)CC1,16.4µM*,4.11µM*!,-25.2%,?,3.66µM*!,14.6µM*
Cc1cn(C2OC(COC(=O)c3ccccc3)C(OC(=O)c3ccccc3)C2OC(=O)c2ccccc2)c(=O)[nH]c1=O (centres undefined),?,?,-29.5%,?,i,23.1µM*
COc1cc(C(=O)NCc2ccccc2)ccc1OC(F)F,-28.5%,i,-4.5%,-8.6%,i,6.8%
CS(=O)(=O)c1cnc2c(-c3ccc(F)cc3)cnn2c1N,-27.8%,i,7.1%,5.3%,i,-13.6%
CC(=O)N/N=C(\N)c1nonc1N,-7.2%,i,10.2%,8.3%,i,4.9%
